Assay [1] in a line: binders of probe aFSTL3 on microarray, primary screen, stem cell growth factor project, biochemical, small-molecule microarray, fluorescence 635/667 (AID 1064).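 Further: measures binding of the biotinylated anti-FSTL3 antibody to printed compounds.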 The note with it: higher = more signal.
Assay [2] can be described thus: binders from COS7 lysate, DM2A8 probe, primary screen, torsin A project, cell lysate, small-molecule microarray, fluorescence 635/667 (AID 1065). The following applies: higher = more signal, COS7 lysate expressing mutant human TOR1A.
Assay [3] in a line: binders of probe aFGF2 on microarray, primary screen, stem cell growth factor project, biochemical, small-molecule microarray, fluorescence 635/667 (AID 1067).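 Further: measures binding of biotinylated aFGF2 protein to printed compounds on slides; z-score merges feature fluorescence and signal-to-noise across triplicate slides.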 The following applies: higher = more signal.
The nature of assay [4]: binders of probe aFGF10 on microarray, primary screen, stem cell growth factor project, biochemical, small-molecule microarray, fluorescence 635/667 (AID 1071).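 Further: score merges 667 nm spot intensity and signal to noise from triplicate slides.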 The note with it: higher = more signal.
Assay [5] concerns the target Neurogenic locus notch homolog protein 2 (Homo sapiens) (UniProt Q04721). Put plainly: Notch2 binders on small-molecule microarrays, primary screen, biochemical, small-molecule microarray, 635 nm fluorescence, stem cell growth factors (AID 1073). The note with it: Notch2 binding, higher = more signal.
For assay [6], the target named is Pro-neuregulin-1, membrane-bound isoform (Homo sapiens) (UniProt Q02297). The assay can be described thus: NRG1 binders on small-molecule microarrays, primary screen, psychiatric disease protein project, biochemical, small-molecule microarray, fluorescence 635/667 (AID 1075).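 Further: score combines 667 nm spot fluorescence with signal to noise.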 The following applies: NRG1 binding, 635 nm fluorescence, higher = more signal.
Chain of Pro-neuregulin-1, membrane-bound isoform (Homo sapiens) (Q02297 whole entry, looked up, the tested form may be a part, canonical isoform): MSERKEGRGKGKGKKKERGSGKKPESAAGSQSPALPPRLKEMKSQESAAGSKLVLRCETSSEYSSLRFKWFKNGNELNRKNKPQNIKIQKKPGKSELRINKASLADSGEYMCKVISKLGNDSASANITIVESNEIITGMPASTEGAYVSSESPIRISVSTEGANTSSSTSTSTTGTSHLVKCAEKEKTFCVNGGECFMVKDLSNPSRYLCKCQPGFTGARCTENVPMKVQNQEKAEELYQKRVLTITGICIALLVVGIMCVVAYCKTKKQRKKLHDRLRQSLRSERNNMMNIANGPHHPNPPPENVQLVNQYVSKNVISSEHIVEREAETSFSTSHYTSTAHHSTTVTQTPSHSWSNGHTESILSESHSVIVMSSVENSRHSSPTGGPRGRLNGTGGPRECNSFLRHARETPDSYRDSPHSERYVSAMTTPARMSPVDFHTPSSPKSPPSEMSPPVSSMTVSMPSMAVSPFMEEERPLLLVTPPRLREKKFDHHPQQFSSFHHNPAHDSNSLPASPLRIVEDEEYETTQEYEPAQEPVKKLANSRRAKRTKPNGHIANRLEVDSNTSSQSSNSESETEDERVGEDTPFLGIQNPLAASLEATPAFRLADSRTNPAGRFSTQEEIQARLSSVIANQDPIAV
In assay [7] the test system is Neuregulin-1 EGF-like domain. The assay can be described thus: binders of neuregulin-1 EGF-like domain, primary screen, biochemical, small-molecule microarray, 635 nm fluorescence (AID 1081).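 Further: binding of the protein to compounds printed on small-molecule microarray slides.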 The note with it: small-molecule microarray binding, higher = more signal.
Assay [8] is described as follows: FRG1 promoter luciferase signal modulators, primary screen, FRG1 inhibition for FSHD, cell-based, C2C12 myotubes, firefly/Renilla luciferase, luminescence (AID 1084). The following applies: higher = more signal, called active from +8 up or from −8 down.
The nature of assay [9]: binders of probe aFST on microarray, primary screen, stem cell growth factor project, biochemical, small-molecule microarray, fluorescence 635/667 (AID 1086).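 Further: score merges 667 nm fluorescence with signal-to-noise of each printed compound spot.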 The following applies: higher = more signal.
Assay [10] is described as follows: binders of probe aHhip on microarray, primary screen, stem cell growth factor project, biochemical, small-molecule microarray, fluorescence 635/667 (AID 1087).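 Further: score merges spot fluorescence at 667nm with spot signal to noise ratio.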 The following applies: higher = more signal.
Assay [11] deals with PRMT1 (protein arginine N-methyltransferase 1). Put plainly: PRMT1 binders on small-molecule microarrays, primary screen, biochemical, small-molecule microarray, 635 nm fluorescence (AID 1088).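 Further: binding of Prmt1 protein to compounds spotted on small-molecule microarray slides.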 The following applies: small-molecule microarray binding, higher = more signal.
Assay [12] in a line: yeast growth modulation, basal conditions, primary screen, YJM789 clinical isolate, OD600, 24 h (AID 1089).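 Further: growth of clinical yeast isolate S. cerevisiae YJM 789 seeded 1000 cells per well; test concentration not given here.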 The following applies: S. cerevisiae YJM789 growth, higher = more signal, called active from +8 up or from −8 down.
Assay [13] can be described thus: fission yeast growth modulation, primary screen, strain 972, OD600, 24 h, no modulator (AID 1090).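 Further: basal condition with compound alone and no growth modifier present; test concentration not given here.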 The note with it: S. pombe 972 growth, higher = more signal, called active from +8 up or from −8 down.
Assay [14] can be described thus: S. cerevisiae growth modulation with rapamycin, primary screen, strain BY4716, OD600, 96 h (AID 1091). Further: test concentration not given here. The following applies: higher = more signal, called active from +8 up or from −8 down.
Assay [15] addresses Torsin-1A-interacting protein 2 (Homo sapiens) (UniProt Q8NFQ8). The assay can be described thus: LULL1 binders on small-molecule microarray, primary screen, cell lysate, human LULL1 lysate, 635/667 nm fluorescence (AID 1092).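 Further: probe is lysate of COS7 cells overexpressing human LULL1; score merges per-feature 667 nm fluorescence with signal-to-noise.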 The note with it: hLULL1 lysate binding, 635 nm fluorescence, higher = more signal.
The nature of assay [16]: E. coli growth modulation, two-sided OD650, primary screen, E. coli filamentation project, strain DRC41, 24 h (AID 1093).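 Further: MC1000 strain lacking acrAB efflux and sulA so SOS filamentation is blocked; test concentration not given here.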 The following applies: OD650, 24 h, higher = more signal, called active from +8 up or from −8 down.
Assay [17] can be described thus: small-molecule microarray binders of probe aLefty2, primary screen, biochemical, biotinylated probe, 635/667 nm fluorescence (AID 1094).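 Further: score merges spot fluorescence near 667 nm with spot signal-to-noise ratio.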 The following applies: higher = more signal.
For assay [18], the system named is Noggin (protein binding on small-molecule microarray). The assay can be described thus: Noggin binders on small-molecule microarray, primary screen, biochemical, 635/667 nm fluorescence (AID 1095).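 Further: score merges 667 nm feature fluorescence with signal to noise over triplicate slides.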 The following applies: 635 nm fluorescence, higher = more signal.
Assay [19] concerns the target Neurogenic locus notch homolog protein 3 (Homo sapiens) (UniProt Q9UM47). The assay can be described thus: NOTCH3 binders on small-molecule microarray, primary screen, biochemical, 635/667 nm fluorescence (AID 1096). The following applies: NOTCH3 binding, 635 nm fluorescence, higher = more signal.
Assay [20] in a line: small-molecule microarray binders of probe aEGFR, primary screen, biochemical, biotinylated probe, 635/667 nm fluorescence (AID 1097).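 Further: probe is a biotinylated anti-EGFR antibody binding compounds printed on slides; score combines fluorescence near 667 nm and signal to noise of each spot.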 The following applies: higher = more signal.

Active and inactive are the calls of the source.

Chain of Torsin-1A-interacting protein 2 (Homo sapiens) (Q8NFQ8 whole entry, looked up): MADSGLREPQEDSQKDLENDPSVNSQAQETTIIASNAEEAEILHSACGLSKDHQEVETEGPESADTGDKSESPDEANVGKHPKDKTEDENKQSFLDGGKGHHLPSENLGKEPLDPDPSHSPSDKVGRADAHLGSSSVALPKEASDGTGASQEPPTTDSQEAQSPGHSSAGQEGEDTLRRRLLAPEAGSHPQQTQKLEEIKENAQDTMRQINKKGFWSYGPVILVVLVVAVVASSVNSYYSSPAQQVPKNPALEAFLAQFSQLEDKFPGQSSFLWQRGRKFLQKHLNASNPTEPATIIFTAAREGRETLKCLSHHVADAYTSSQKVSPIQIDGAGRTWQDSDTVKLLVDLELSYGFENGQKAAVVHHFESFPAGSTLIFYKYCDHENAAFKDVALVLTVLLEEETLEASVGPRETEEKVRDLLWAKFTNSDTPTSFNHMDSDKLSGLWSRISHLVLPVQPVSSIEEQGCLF
Chain of Neurogenic locus notch homolog protein 2 (Homo sapiens) (Q04721 whole entry, looked up, canonical isoform): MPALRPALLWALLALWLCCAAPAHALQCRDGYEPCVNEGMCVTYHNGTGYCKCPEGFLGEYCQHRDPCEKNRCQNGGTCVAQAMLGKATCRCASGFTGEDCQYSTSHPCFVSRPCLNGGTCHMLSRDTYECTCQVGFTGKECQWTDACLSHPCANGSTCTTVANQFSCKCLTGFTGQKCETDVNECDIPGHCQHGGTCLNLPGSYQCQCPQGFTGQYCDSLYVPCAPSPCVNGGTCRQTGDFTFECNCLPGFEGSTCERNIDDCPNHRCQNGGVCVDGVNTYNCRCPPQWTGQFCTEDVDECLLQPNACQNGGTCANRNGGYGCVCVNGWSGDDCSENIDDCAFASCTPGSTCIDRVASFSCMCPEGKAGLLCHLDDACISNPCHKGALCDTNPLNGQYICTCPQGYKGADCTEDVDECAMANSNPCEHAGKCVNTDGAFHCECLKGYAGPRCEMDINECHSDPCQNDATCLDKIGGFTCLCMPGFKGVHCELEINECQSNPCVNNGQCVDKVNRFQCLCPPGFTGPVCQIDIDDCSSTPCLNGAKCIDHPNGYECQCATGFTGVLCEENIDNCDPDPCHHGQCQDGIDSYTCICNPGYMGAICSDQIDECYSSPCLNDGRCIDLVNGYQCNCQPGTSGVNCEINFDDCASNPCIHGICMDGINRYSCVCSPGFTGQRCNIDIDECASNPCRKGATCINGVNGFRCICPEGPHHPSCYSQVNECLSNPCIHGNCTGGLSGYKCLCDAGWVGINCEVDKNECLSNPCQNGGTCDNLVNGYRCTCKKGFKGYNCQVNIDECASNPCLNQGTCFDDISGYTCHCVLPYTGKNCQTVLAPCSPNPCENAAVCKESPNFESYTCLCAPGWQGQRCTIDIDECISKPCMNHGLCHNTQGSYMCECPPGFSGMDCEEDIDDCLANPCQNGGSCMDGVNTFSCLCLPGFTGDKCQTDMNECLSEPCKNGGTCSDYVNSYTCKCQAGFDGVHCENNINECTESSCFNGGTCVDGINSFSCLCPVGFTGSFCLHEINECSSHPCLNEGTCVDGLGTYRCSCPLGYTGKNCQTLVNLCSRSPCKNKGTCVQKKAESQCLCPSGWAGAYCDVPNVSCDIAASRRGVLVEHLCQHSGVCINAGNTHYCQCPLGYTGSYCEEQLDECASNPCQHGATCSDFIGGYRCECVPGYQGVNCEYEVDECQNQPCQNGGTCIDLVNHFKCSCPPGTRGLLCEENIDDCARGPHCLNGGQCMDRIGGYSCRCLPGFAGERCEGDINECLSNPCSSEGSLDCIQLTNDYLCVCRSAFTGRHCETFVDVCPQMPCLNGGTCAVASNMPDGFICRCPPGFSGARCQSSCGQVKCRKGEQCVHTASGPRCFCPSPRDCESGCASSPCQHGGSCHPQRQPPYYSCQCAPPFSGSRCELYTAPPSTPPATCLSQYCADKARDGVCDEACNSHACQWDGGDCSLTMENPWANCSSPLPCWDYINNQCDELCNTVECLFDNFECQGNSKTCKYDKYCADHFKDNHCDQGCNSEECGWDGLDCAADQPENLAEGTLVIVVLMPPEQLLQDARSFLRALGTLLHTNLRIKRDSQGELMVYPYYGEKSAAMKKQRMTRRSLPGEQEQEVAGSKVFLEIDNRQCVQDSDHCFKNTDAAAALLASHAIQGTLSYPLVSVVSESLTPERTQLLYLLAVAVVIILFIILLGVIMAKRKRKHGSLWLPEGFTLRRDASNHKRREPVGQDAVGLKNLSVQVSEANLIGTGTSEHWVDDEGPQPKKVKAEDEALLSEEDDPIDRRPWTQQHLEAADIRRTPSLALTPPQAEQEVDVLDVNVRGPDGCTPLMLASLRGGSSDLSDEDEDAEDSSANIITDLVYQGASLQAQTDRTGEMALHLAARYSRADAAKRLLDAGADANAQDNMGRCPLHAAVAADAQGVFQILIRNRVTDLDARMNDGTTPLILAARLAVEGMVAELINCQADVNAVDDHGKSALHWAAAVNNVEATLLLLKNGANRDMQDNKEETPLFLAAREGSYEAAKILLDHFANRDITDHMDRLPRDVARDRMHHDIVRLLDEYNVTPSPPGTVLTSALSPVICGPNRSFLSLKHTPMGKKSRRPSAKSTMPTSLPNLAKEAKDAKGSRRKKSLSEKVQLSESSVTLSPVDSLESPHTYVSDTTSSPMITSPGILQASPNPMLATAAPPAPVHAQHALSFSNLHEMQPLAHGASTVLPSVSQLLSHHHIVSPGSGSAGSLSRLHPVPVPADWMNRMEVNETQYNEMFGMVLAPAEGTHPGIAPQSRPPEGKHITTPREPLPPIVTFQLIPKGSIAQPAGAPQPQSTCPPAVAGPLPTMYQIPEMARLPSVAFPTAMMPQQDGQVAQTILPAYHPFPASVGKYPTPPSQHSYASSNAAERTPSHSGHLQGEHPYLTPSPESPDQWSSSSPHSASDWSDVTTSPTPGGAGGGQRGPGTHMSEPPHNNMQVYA

With `COc1ccc(C(=O)Nc2cccc(CN3C(=O)[C@@]4(O[C@@H](CC(=O)N5CCC[C@H]5CO)[C@H]([Si](C)(C)c5ccc(OC)cc5)[C@H]4C)c4ccccc43)c2)cc1`, the composite z-score was -0.226 in assay [1]; 0.484 in assay [2]; -0.0625 in [3]; 0.0314 in [4]; 0.518 in assay [5]; 1.39 in assay [6]. In addition, the composite z-score in assay [7] was 1.13; in assay [9], -0.0084; in assay [10] it was -0.261; in [11] it was 1.55; in assay [15], 0.983; in assay [17], -0.102. Besides, the composite z-score in [18] was 0.766; in assay [19], 0.957; in [20], -0.118. Besides, the z-score is -3.85 (inactive) in assay [8]; -0.624 (inactive) in [12]; 0.706 (inactive) in [13]; -1.2 (inactive) in assay [14]; -0.126 (inactive) in assay [16].

Turning to `C=CCOC(=O)[C@H]1[C@@H]2C(=O)O[C@@H](c3ccccc3)[C@@H](c3ccccc3)N2[C@@H](c2ccc(OCCOC(=O)[C@@H]3C[C@@H]4C(=O)N[C@@H](CCCC[N+](C)(C)C)C(=O)N4[C@@H]3c3ccc(O)cc3)cc2)[C@]12C(=O)Nc1ccc(I)cc12`, the composite z-score in [1] was -0.291; in assay [2], 0.857; in [3] it was 0.0559; in [4], 0.719; in [5] it was 1.24; in assay [6], 1.44. In addition, the composite z-score in assay [7] is 1.11; in assay [9], 0.365; in [10] it was -0.0088; in assay [11], 1.53; in assay [15], 2.44; in assay [17], -0.09. The results for the composite z-score in [18], in assay [19] and in assay [20] were 1.31, 1.14 and 0.06, respectively. Further, the z-score in [8] was 0.687 (inactive); in assay [12], 2.31 (inactive); in assay [13] it was -1.21 (inactive); in [14] it was 1.34 (inactive); in [16], -1.94 (inactive).

As to `COCCOC(=O)N1C(=O)[C@@]2(c3ccccc31)[C@H](c1ccc(O)cc1)N1[C@H](c3ccccc3)[C@H](c3ccccc3)OC(=O)[C@H]1[C@@H]2C(=O)N1CCCCCCC1`, the composite z-score stood at 3.84 in assay [1]; 1.88 in assay [2]; 0.949 in assay [3]; 0.802 in [4]; 1.07 in assay [5]; 2.5 in assay [6]. For the same molecule, the composite z-score in [7] amounted to 1.29; in assay [9], 3.5; in assay [10], 3.27; in assay [11], 1.55; in assay [15] it was 3.9; in assay [17], 1.76. Besides, the composite z-score in assay [18] came out at 1.98; in assay [19] it was 1.02; in assay [20], 1.26. In addition, the z-score in [8] is -3.25 (inactive); in [12] it was -0.322 (inactive); in assay [13] it was 0.621 (inactive); in [14] it was 0.929 (inactive); in assay [16] it was 0.178 (inactive).

For `O=C1C[C@@](C(=O)O)(c2ccc([N+](=O)[O-])cc2)[C@@H](c2ccc(CO)cc2)N1C1CCCCC1`, the composite z-score in [1] is -0.0207; in assay [2] it was 0.748; in [3], 0.137; in [4], 0.687; in [5], 1.46; in [6] it was 1.63. The composite z-score is 1.21 in [7]; 0.905 in assay [9]; -0.0645 in assay [10]; 1.54 in assay [11]; 3.12 in assay [15]; 0.0909 in [17]. The composite z-score is 0.333 in assay [18], 1.15 in assay [19] and -0.0409 in [20]. For the same molecule, the z-score in [8] was -0.118 (inactive); in assay [12], 1.24 (inactive); in assay [13], -1.36 (inactive); in assay [14], 1.05 (inactive); in assay [16], 0.397 (inactive).

Turning to `CN1C(=O)[C@@H]2[C@@H](CC(COc3ccccc3)=C3[C@@H](CCc4ccccc4)OB(O)C[C@@H]32)C1=O`, the composite z-score is -0.124 in assay [1]; 0.275 in assay [2]; -0.0415 in assay [3]; 0.121 in assay [4]; 0.371 in assay [5]; 0.445 in assay [6]. The composite z-score in assay [7] is 0.56; in [9], 0.0157; in [10], -0.0994; in assay [11], 0.359; in assay [15], 0.384; in assay [17] it was -0.205. Moreover, the composite z-score is 0.231 in assay [18], -0.138 in assay [19] and -0.15 in [20]. In addition, the z-score in [8] is -0.799 (inactive); in [12], -0.973 (inactive); in assay [13], -0.793 (inactive); in assay [14], -0.862 (inactive); in assay [16] it was -0.372 (inactive).

(Values after PubChem BioAssay.)
